From PubChem BioAssay AID1159580 (chemical genetic matrix, 2015)
“And” between values parts separate entries of the source, which are not always exact repeats. Identical values can stand only once. Out of some 5,500 compounds screened, about 2,000 (36%) were called active. Roughly 18% stayed inconclusive and do not appear here. No stated cut-off is given here; in the data, active means normalized growth mostly below about 0.91 (no sharp cut-off); inconclusive means no clear call, values can overlap the other calls; inactive means mostly above about 0.92. This is one part of the list.

Assay: chemical genetic growth profiling, strain panel (AID 1159580);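 further: tested at 20 µM; growth read once vehicle control cultures reached saturation at 30 °C; 1 = growth at the plate median or of vehicle wells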
Settings: S. cerevisiae deletion strains, growth OD

Measured: normalized growth

CN1C(CC(=O)c2ccccc2)CCCC1CC(O)c1ccccc1 (configuration not stated)
inactive: locus YAL013W, strain DEP1, stronger effect = lower value 1.01 | locus YAL021C, strain ccr4, stronger effect = lower value 0.974 | locus YAL026C, strain drs2, stronger effect = lower value 0.976 | locus YAL030W, strain snc1, stronger effect = lower value 0.977 | locus YBL061C, strain skt5, stronger effect = lower value 0.976 | locus YBR009C, strain hhf1, stronger effect = lower value 0.972 | locus YBR021W, strain FUR4, stronger effect = lower value 1.02 | locus YBR023C, strain chs3, stronger effect = lower value 0.977 | locus YBR171W, strain sec66, stronger effect = lower value 0.989 | locus YBR229C, strain ROT2, stronger effect = lower value 1.01 | locus YBR231C, strain swc5, stronger effect = lower value 0.978 | locus YBR279W, strain paf1, stronger effect = lower value 0.984 | locus YCL011C, strain gbp2, stronger effect = lower value 0.966 | locus YCL016C, strain dcc1, stronger effect = lower value 0.978 | locus YCL029C, strain bik1, stronger effect = lower value 0.968 | locus YCL061C, strain MRC1, stronger effect = lower value 0.993 | locus YCL069W, strain vba3, stronger effect = lower value 0.982 | locus YCR088W, strain abp1, stronger effect = lower value 0.984 | locus YDL005C, strain med2, stronger effect = lower value 0.98 | locus YDL035C, strain GPR1, stronger effect = lower value 1.01 | locus YDL040C, strain nat1, stronger effect = lower value 0.976 | locus YDL074C, strain BRE1, stronger effect = lower value 1.01 | locus YDL101C, strain DUN1, stronger effect = lower value 1.01 | locus YDL134C, strain PPH21, stronger effect = lower value 1.01 | locus YDL185W, strain tfp1, stronger effect = lower value 0.992 | locus YDL192W, strain arf1, stronger effect = lower value 0.991 | locus YDR001C, strain nth1, stronger effect = lower value 0.979 | locus YDR069C, strain doa4, stronger effect = lower value 0.999 | locus YDR101C, strain arx1, stronger effect = lower value 0.97 | locus YDR137W, strain rgp1, stronger effect = lower value 0.918 | locus YDR150W, strain NUM1, stronger effect = lower value 1.02 | locus YDR159W, strain sac3, stronger effect = lower value 0.959 | locus YDR162C, strain NBP2, stronger effect = lower value 1.01 | locus YDR195W, strain ref2 0.928 | locus YDR297W, strain sur2, stronger effect = lower value 0.98 | locus YDR318W, strain mcm21, stronger effect = lower value 0.994 | locus YDR334W, strain swr1, stronger effect = lower value 0.975 | locus YDR335W, strain msn5, stronger effect = lower value 0.986 | locus YDR388W, stronger effect = lower value 0.975 | locus YDR392W, strain spt3, stronger effect = lower value 0.934 | locus YDR502C, strain sam2, stronger effect = lower value 0.98 | locus YEL003W, strain gim4, stronger effect = lower value 0.991 | locus YEL037C, strain rad23, stronger effect = lower value 0.984 | locus YEL061C, strain CIN8 (second series), stronger effect = lower value 0.966 | locus YEL061C, strain CIN8, stronger effect = lower value 1.01 | locus YER015W, strain faa2, stronger effect = lower value 0.989 | locus YER016W, strain bim1, stronger effect = lower value 0.98 | locus YER110C, stronger effect = lower value 0.981 | locus YER111C, strain swi4, stronger effect = lower value 0.98 | locus YER155C, strain BEM2 (second series), stronger effect = lower value 0.982 | locus YER155C, strain BEM2, stronger effect = lower value 1.01 | locus YER167W, strain BCK2, stronger effect = lower value 1.02 | locus YFR010W, strain ubp6, stronger effect = lower value 0.967 | locus YGL078C, strain dbp3, stronger effect = lower value 0.977 | locus YGL086W, strain mad1, stronger effect = lower value 0.997 | locus YGL167C, strain pmr1, stronger effect = lower value 0.963 | locus YGL173C, strain kem1, stronger effect = lower value 0.982 | locus YGL227W, strain vid30, stronger effect = lower value 0.962 | locus YGL240W, strain doc1, stronger effect = lower value 0.981 | locus YGL248W, strain PDE1, stronger effect = lower value 1.02 | locus YGL253W, strain hxk2, stronger effect = lower value 0.991 | locus YGR078C, strain PAC10, stronger effect = lower value 0.996 | locus YGR135W, strain pre9, stronger effect = lower value 0.968 | locus YGR229C, strain SMI1, stronger effect = lower value 0.967 | locus YGR252W, strain gcn5, stronger effect = lower value 1 | locus YHR013C, strain ard1, stronger effect = lower value 0.952 | locus YHR027C, strain rpn1, stronger effect = lower value 0.973 | locus YHR030C, strain SLT2, stronger effect = lower value 1.01 and 0.976 | locus YHR079C, strain IRE1 (second series), stronger effect = lower value 0.985 | locus YHR079C, strain IRE1, stronger effect = lower value 0.983 | locus YHR094C, strain hxt1, stronger effect = lower value 0.988 | locus YHR129C, strain ARP1, stronger effect = lower value 1.01 | locus YHR142W, strain chs7, stronger effect = lower value 0.999 | locus YHR200W, strain rpn10, stronger effect = lower value 0.989 | locus YIL066C, strain RNR3, stronger effect = lower value 1.01 | locus YIL073C, strain SPO22, stronger effect = lower value 1.02 | locus YIL125W, strain kgd1, stronger effect = lower value 1 | locus YIR030C, strain dcg1, stronger effect = lower value 0.993 | locus YJL092W, strain hpr5, stronger effect = lower value 0.982 | locus YJL095W, strain BCK1 (second series), stronger effect = lower value 0.979 | locus YJL095W, strain BCK1, stronger effect = lower value 0.975 and 0.978 | locus YJL115W, strain asf1, stronger effect = lower value 0.978 | locus YJL129C, strain trk1, stronger effect = lower value 0.974 | locus YJL134W, strain LCB3, stronger effect = lower value 1.01 | locus YJL154C, strain vps35, stronger effect = lower value 0.97 | locus YJL164C, strain tpk1, stronger effect = lower value 0.996 | locus YJL166W, strain qcr8, stronger effect = lower value 0.984 | locus YJL168C, strain set2, stronger effect = lower value 0.99 | locus YJL187C, strain SWE1 (second series), stronger effect = lower value 0.996 | locus YJL187C, strain SWE1, stronger effect = lower value 0.975 | locus YJR043C, strain POL32, stronger effect = lower value 1 | locus YJR066W, strain TOR1, stronger effect = lower value 0.935
